ADAM10 inh: human ADAM10 inhibitors, primary screen, biochemical, QFRET, HTS. AID 720582, 2013. 370,000 compounds, 0.62% hits. recombinant ADAM10, EDANS/DABCYL FRET peptide cleavage, 3 h. inhibition, % at 7 µM;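 active means inhibition above a per-campaign cutoff equal to the mean of compounds falling between control-based bounds plus 3 SD, cut at about 20% in these data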;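 further: 0% = DMSO wells while the 100% control is not disclosed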
Ecoli rRNA inh: reduced GFP signal of wild-type E. coli, primary screen, bacterial rRNA inhibitor project, GFP/RFP fluorescence, OD600, single point; E. coli WT GFP vs humanized-ribosome RFP mutants, 24 h; active compounds read low; DMSO median 0, no signal -100; GFP signal change (wild-type ribosome), % (concentration not given with the values); 350,000 compounds, 1.6% hits; AID 720706, 2013;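 active means significant combined selectivity score with lowered wild-type GFP, culture density cut under 30%, mutant RFP and density less affected; inactive means any of these conditions unmet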
KLK7 zymogen act: proKLK7 zymogen activators, primary screen, biochemical, fluorescence intensity; Kallikrein-7 (Homo sapiens), P49862; purified proKLK7, EDANS-DABCYL substrate fluorescence; 100% is mature enzyme control, 0% vehicle; activation, % at 7 µM; 370,000 compounds, 0.9% hits;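 active means activation above the mean of all tested compounds plus 3 SD, computed per campaign excluding outliers beyond control limits, cut at about 13% in these data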
ADAM17 inh: ADAM17 inhibitors, primary screen, biochemical, QFRET; recombinant ADAM17, EDANS/DABCYL FRET peptide cleavage; inhibition, % at 6.95 µM; 370,000 compounds, 0.83% hits; AID 720648, 2013;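 active means inhibition above the mean of compounds lying between control limits plus 3 SD, set per campaign, cut at about 8.5% in these data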;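 further: 0% = DMSO-only wells as the low control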
Target sequence (P78536 215-824 limits assumed): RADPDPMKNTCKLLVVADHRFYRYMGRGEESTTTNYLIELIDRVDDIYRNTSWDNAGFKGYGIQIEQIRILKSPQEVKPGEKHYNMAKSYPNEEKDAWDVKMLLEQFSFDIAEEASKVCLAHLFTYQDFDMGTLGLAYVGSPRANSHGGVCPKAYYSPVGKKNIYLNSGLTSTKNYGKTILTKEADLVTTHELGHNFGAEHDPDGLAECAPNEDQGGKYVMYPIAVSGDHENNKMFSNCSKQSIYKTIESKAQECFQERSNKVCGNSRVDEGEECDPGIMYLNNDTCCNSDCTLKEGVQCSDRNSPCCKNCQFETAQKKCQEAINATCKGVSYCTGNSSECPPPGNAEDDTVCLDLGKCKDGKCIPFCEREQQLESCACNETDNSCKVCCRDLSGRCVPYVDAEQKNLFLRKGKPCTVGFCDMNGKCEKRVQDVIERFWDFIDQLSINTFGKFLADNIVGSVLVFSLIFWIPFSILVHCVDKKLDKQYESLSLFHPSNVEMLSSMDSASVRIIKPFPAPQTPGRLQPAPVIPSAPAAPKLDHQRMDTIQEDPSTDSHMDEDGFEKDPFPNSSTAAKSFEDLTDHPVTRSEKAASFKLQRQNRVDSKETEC
FGF22 binding: binders of human FGF22 protein, primary screen, FGF22 synaptogenesis inhibitor project, biophysical, thermal shift, single point. recombinant FGF22 thermal shift, SYPRO orange fluorescence; percent of sucrose octasulfate shift, DMSO zero. activity (Tm shift, normalised), % at 9.99 µM. 340,000 compounds, 1.5% hits. AID 651658, 2012;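 active means mean Tm shift, scaled 0 neutral to 100 positive control, at about 1.3% or above, every replicate too, limit read from the data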
KLK7 act conf: proKLK7 zymogen activators, confirmation, biochemical, fluorescence intensity, triplicate; shares compounds with KLK7 zymogen act; purified proKLK7, EDANS-DABCYL substrate fluorescence; scaled: vehicle 0, mature enzyme 100; activation, % at 7 µM; 3,200 compounds, 68% hits; AID 686949, 2013;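 active means activation, as change over the incubation, above the mean of all tested compounds plus 3 SD, cut at about 13% in these data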
EDANS interfere: EDANS-DABCYL substrate optical interference, artefact control for kallikrein-7 zymogen activator project, biochemical, fluorescence intensity, high throughput; shares compounds with KLK7 zymogen act; no enzyme, 4 h; solvent 0%, active enzyme control 100%; activation, % at 7 µM; 3,200 compounds, 80% hits;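 active means activation above the all-compound mean plus 3 SD, ignoring values outside control-based bounds, cut at about 4.8% in these data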;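 further: value is the 4 h activation minus the activation read at time zero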
* = called active by the depositor; i = inactive; / = no result given. Shown are actives, neighbours in structure and some others; about 3.8% of the full set was active somewhere.

SMILES | ADAM10 inh | Ecoli rRNA inh | KLK7 zymogen act | ADAM17 inh | FGF22 binding | KLK7 act conf | EDANS interfere
O=c1c2ccc([N+](=O)[O-])cc2ncn1CCOc1ccc(Cl)cc1 | -3.2 | 14.9 | 0.4 | 0.1 | -0.2 | / | /
Nc1ccc2nn(-c3ccccc3)nc2c1 | -318.5 | -9.7 | 29.9* | -96.0 | / | 66.4* | 67.6*
Cc1cc(NCCOCCO)n2c(nc3ccccc32)c1C#N | i | 1.2 | 48.2* | i | -0.2 | 85.4* | 92.4*
Cc1ccc2occ(/C=N/NC(=O)c3ccc(O)cc3)c(=O)c2c1 | -3.4 | -6.3 | 22.5* | -3.4 | 0.4 | 52.9* | 51.0*
Cc1cc([N+](=O)[O-])nn1CCCC(=O)Nc1cc(Oc2ccccc2)cc([N+](=O)[O-])c1 | 8.1 | / | 0.6 | 2.7 | / | / | /
COc1ccccc1CNC(=O)C[C@H]1CC[C@H](NC(C)=O)[C@@H](CO)O1 | / | -3.0 | / | / | -0.3 | / | /
Cc1ccc(C(=O)Oc2ccc3ccc(=O)oc3c2)cc1 | -248.3 | 3.1 | 40.6* | -103.2 | 0.6 | 110.8* | 107.4*
COc1cc2c(cc1OC)CN(Cc1cc(=O)n3c(-c4ccccc4)csc3n1)CC2 | i | 1.1 | 32.8* | -230.0 | -0.1 | -16.0 | -9.8
O=S(=O)(Nc1ncccn1)c1ccc(NC(=S)Nc2ccccc2)cc1 | -1.4 | 11.1 | 0.3 | 0.8 | -0.4 | / | /
CN1C(=O)c2cc(NC(=O)c3cccc(F)c3)ccc2OC[C@H]2O[C@H](CC(=O)NCC3CC3)CC[C@@H]21 | / | 3.2 | / | / | 0.0 | / | /
CCCN(CCC)CCNC(=O)CCC(=O)Nc1ccc2nc(N3CCN(C)CC3)cc(C)c2c1 | i | 8.3 | 25.2* | i | 0.0 | 120.3* | 121.2*
C[C@@H]1CCCCO[C@H](CN(C)S(=O)(=O)c2ccc(F)cc2)[C@H](C)CN([C@H](C)CO)C(=O)c2cc(NC(=O)Nc3ccc(F)cc3)ccc2O1 | / | -0.2 | / | / | -0.2 | / | /
CN(C(=O)C1CCCO1)c1nnc(-c2ccncc2)s1 (stereo unspecified) | i | / | 130.4* | -172.7 | / | 166.7* | 166.5*
Cc1ccc2nc(-c3ccc(NC(=O)CSc4nnc(Cc5cccs5)n4C)cc3)sc2c1 | i | / | 149.4* | i | / | 157.3* | 86.4*
C[C@@H]1CN([C@H](C)CO)C(=O)c2cc(/C=C/c3ccccc3)cnc2O[C@H]1CN(C)C(=O)Cc1cccnc1 | / | -7.2 | / | / | -0.2 | / | /
COc1ccc(-n2c(O)c(/C=N/NS(=O)(=O)c3cccc([N+](=O)[O-])c3)c3ccccc3c2=O)cc1OC | -67.0 | 17.1 | 24.2* | -14.3 | -0.4 | 76.8* | 66.9*
Cc1ccc(-c2c(C(=O)N/N=C/c3ccc4c(c3)OCO4)nnn2-c2nonc2N)cc1 | -2.7 | 2.1 | 194.7* | -5.2 | 0.0 | 71.0* | 75.0*
COc1cc(NC(=O)c2cccs2)c(OC)cc1NC(=O)CCC(=O)Nc1ccc(C)cc1 | 4.7 | 4.8 | 123.4* | 2.0 | -0.1 | -11.4 | 1.0
CC(C)NC(=O)N(C)C[C@@H]1Oc2ncccc2C(=O)N(C)C[C@H]1C | / | 1.0 | / | / | / | / | /
O=C(NCc1ccco1)Nc1ccc2nsnc2c1 | i | / | 27.0* | -238.1 | / | 26.2* | 29.0*
CN(C)S(=O)(=O)n1cnc([C@H]2c3c(ncn3Cc3ccccc3)C[C@H]3COC(=O)[C@@H]32)c1 | 9.1 | 7.9 | -0.3 | -0.6 | -0.3 | / | /
COc1ccc(CN(C)C[C@@H]2Oc3ccc(NC(=O)CCN4CCOCC4)cc3CC(=O)N([C@@H](C)CO)C[C@@H]2C)cc1 | / | 1.2 | / | / | 0.0 | / | /
CC(=O)Cn1c(=O)c2c(nc3n2CCCN3Cc2ccccc2)n(C)c1=O | 1.8 | 1.3 | 0.0 | 1.2 | 0.0 | / | /
CCN(CC(=O)NCc1ccc(F)cc1)C(=O)/C=C/c1cc(OC)ccc1OC | i | 2.6 | 69.0* | -361.5 | -0.4 | 59.9* | 65.5*
O=c1oc2ccccc2cc1-c1ccc(O)cc1O | 0.5 | / | -0.5 | -2.3 | / | / | /
SMILES | ADAM10 inh | Ecoli rRNA inh | KLK7 zymogen act | ADAM17 inh | FGF22 binding | KLK7 act conf | EDANS interfere
CCCOc1ccc(/C=C2\SC(=S)N(CC3CCCO3)C2=O)cc1 (stereo unspecified) | -13.5 | / | -0.7 | -0.3 | / | / | /
O=C(N[C@H]1CC[C@H](CCn2cc(-c3ccccc3)nn2)O[C@H]1CO)c1ccccc1F | / | -4.9 | / | / | -0.1 | / | /
COC(=O)c1scc(C#N)c1N/N=C(\C#N)S(=O)(=O)c1ccc(Cl)cc1 | 7.7 | 1.6 | 0.0 | 0.4 | -0.1 | / | /
CCCCN1C(=O)c2cccc3cc(O)cc(c23)C1=O | -3.4 | / | 30.7* | -1.5 | -0.1 | 48.2* | 68.0*
Cc1cccc(OCCC(=O)OCC(=O)N2c3ccccc3NC(=O)C2(C)C)c1 | 0.2 | -1.5 | 0.3 | -1.9 | 0.0 | / | /
Nc1ccc2nc3c(=O)n(C4CCCCC4)c(=O)[nH]c3nc2c1 | -9.2 | 66.3 | 14.5* | -4.1 | -0.1 | 8.1 | 7.6*
O=C(c1ccc2c(c1)OCO2)N1CC(=O)N2[C@H](CO)[C@@H](c3ccc(C#CCC4CCCC4)cc3)[C@H]2C1 | / | -6.9 | / | / | -1.1 | / | /
COc1cccc(Nc2c([N+](=O)[O-])cncc2[N+](=O)[O-])c1 | 7.7 | -13.2 | -0.5 | 2.8 | -0.4 | / | /
Cc1ccc(/C=N/N=C/c2ccc(C)cc2)cc1 | 4.4 | 3.0 | 0.1 | -0.2 | 0.1 | / | /
COCCn1c(C)nnc1SCC(=O)Nc1ccccc1[N+](=O)[O-] | -2.1 | -0.7 | 39.4* | -3.0 | -0.3 | 0.4 | 0.0
CCN(CC)CCOC(=O)CCc1cccc2ccccc12 | 5.5 | / | 0.3 | -1.5 | / | / | /
COc1ccc2c3c([nH]c2c1)[C@@H](CO)N(Cc1cccnc1)CC31CN(C(=O)CN(C)C)C1 | / | -2.3 | / | / | -0.2 | / | /
COC(CNC(=O)c1ccc2nc3ccccc3c(=O)n2c1)OC | i | 1.7 | 27.9* | -373.9 | 0.2 | 61.6* | 68.4*
COCC(=O)N1C[C@@H](C)[C@H](OC)CN(C)C(=O)c2ccc(NC(=O)c3cnccn3)cc2OC[C@@H]1C | / | -2.4 | / | / | -0.2 | / | /
